Out of some 330,000 compounds screened, about 1,900 (0.58%) were called active. Roughly 4% stayed inconclusive and do not appear here. The list is a sample of the results. Entries with a potency or affinity are not part of this list. A number with no mark means an inactive call. Cut-off read from the data, not from the text of the source: inconclusive = inhibition above about 70% without an active follow-up result; inactive = below that.

What is called inhibition is the change of the read-out against control, counted positive when it falls.

This assay can be described thus: M. tuberculosis growth inhibition, HTS (AID 449762).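 Note: bacterial growth assessed after seven days of incubation.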 To be noted: M. tuberculosis H37Rv growth inhibition, 7H9 media; at 25 µM; active compounds read high.
Take `N#Cc1ccccc1OCC(=O)N1CCc2ccccc2C1`: the inhibition is -4.88%.

Take `Cc1ccc(-c2nnc(NCc3nc4ccccc4[nH]3)c3ccccc23)cc1S(=O)(=O)N1CCOCC1`: the inhibition was 63.7%.

Consider `Cc1nc(-c2ccccc2)sc1C(=O)CSc1ccc(Cl)cc1`, for which the inhibition was -5.11%.

Consider `c1ccc2c(c1)OCc1cn[nH]c1-2`, for which the inhibition was -2.59%.

Consider `Cc1ccc(/C=C/c2nnc(-c3ccccc3)o2)cc1`, for which the inhibition is -11.8%.

Turning to `COC(=O)CSc1[nH]c2ccccc2c1[N+](=O)[O-]`, the inhibition was -2.39%.

For the compound `CCOC(=O)CSc1[nH]c2cc(OC)ccc2c1[N+](=O)[O-]`, the inhibition was 6.24%.

Take `CN(C)CCOc1ccc(C(C)(C)c2ccccc2)cc1`: the inhibition was -3.02%.

Turning to `CN(C)CCOc1ccc2ccccc2c1`, the inhibition was 2.98%.

Turning to `COc1ccccc1NC(=O)Nc1ccc(F)c(F)c1`, the inhibition is 0.47%.

On to `CCc1nnc(NS(=O)(=O)c2ccc(N/C=C\C(=O)c3ccc4ccccc4c3)cc2)s1`, for which the inhibition is -6.64%.

With `CCc1nnc(NS(=O)(=O)c2ccc(N/C=C/C(=O)c3ccc(OC)cc3)cc2)s1`, the inhibition was 4.48%.

For `Cn1c(=O)c2c(SCC(=O)Nc3nccs3)nc(C3CC3)nc2n(C)c1=O`, the inhibition is -1.82%.

With `Cc1ccc(C2=NS(=O)(=O)N(C)C(C(=O)Nc3cc(C)n(CC(=O)N4CCCCC4)n3)=C2)cc1`, the inhibition is -4.07%.

For `Cc1cccc(N=C2C(=O)Nc3c(Cl)cccc32)c1`, the inhibition is 6.57%.

Regarding `Cc1ccc(NC(=O)CSc2nc3ccccc3c3nc(CCn4cncc4C)nn23)c(C)c1`, the inhibition was 9.55%.

For `Cc1ccccc1NC(=O)CSc1nc2ccccc2c2nc(CCn3cncc3C)nn12`, the inhibition was 6.6%.

Regarding `O=C(NCc1ccc2c(c1)OCO2)c1ccc(C2SCC(=O)N2Cc2ccco2)cc1` (configuration not stated), the inhibition was -7.71%.

As to `COc1ccc(C(=O)NCc2ccc3c(c2)OCO3)cc1`, the inhibition was -0.3%.

Consider `COc1cc2c(cc1NC(=O)CN1CCN(S(=O)(=O)c3ccc(C)cc3)CC1)oc1ccccc12`, for which the inhibition was -6.72%.

Consider `Cc1nc2nc3c(c(=O)n2[nH]1)CCC3`, for which the inhibition is -2.58%.

In the case of `O=c1c2c(nc3nc(NCc4ccccc4Cl)[nH]n13)CCC2`, the inhibition was 21.9%.

Consider `O=c1c2c(nc3nc(NCc4cccc(Cl)c4)[nH]n13)CCC2`, for which the inhibition was 19.9%.

With `Cc1nc2nc3c(c(=O)n2[nH]1)CCCC3`, the inhibition is -1.58%.

On to `COc1ccc(NC(=O)C2CCN(c3cc(-c4ccccc4)nc4ncnn34)CC2)cc1OC`, for which the inhibition is -9.41%.

For `CCOc1ncccc1C(=O)Nc1cccc(-c2nc3cccnc3s2)c1`, the inhibition was 2.6%.

For `CCn1c(=O)n(CC)c2cc(S(=O)(=O)Nc3c(C)cccc3C)ccc21`, the inhibition was -0.18%.

Turning to `O=C1/C(=C\c2cccnc2)CCc2ccccc21`, the inhibition was 53.9%.

In the case of `O=C1/C(=C/c2ccncc2)CCc2ccccc21`, the inhibition was 20.6%.

As to `COc1ccc(CNC(=O)C2CCN(C(=O)c3csc(Nc4ccc(C)cc4)n3)CC2)cc1`, the inhibition was 9.09%.

With `CC(CN1CCCCC1)OC(=O)/C=C/c1ccccc1` (configuration not stated), the inhibition was 4.22%.

Consider `CCCc1nc2c(=O)[nH]c3ccccc3c2o1`, for which the inhibition is -2.82%.

On to `CCCCc1nc2c(=O)[nH]c3ccccc3c2o1`, for which the inhibition is -3.26%.

Turning to `CC(C)N1CCc2c(sc(NC(=O)CCc3ccccc3)c2C(N)=O)C1`, the inhibition was 2.58%.

On to `Cc1cccc(CNc2ncnc3ccc(-c4ccc5c(c4)OCO5)cc23)c1`, for which the inhibition is 4.98%.

For `c1cncc(CNc2ncnc3ccc(-c4ccc5c(c4)OCCO5)cc23)c1`, the inhibition was 6.78%.

`O=C(CN1C(=O)NC(c2ccccc2)(c2ccccc2)C1=O)N1CCCCC1`: the inhibition was 3.83%.

With `O=C1[C@H]2[C@@H](c3ccc(F)cc3)N3C(=O)N(c4ccccc4)C(=O)[C@@]3(Cc3ccccc3)[C@H]2C(=O)N1C1CCCCC1`, the inhibition was -4.71%.

Consider `Cc1cccc(C2(c3cccc(C)c3)CC2C(=O)Nc2ccc([N+](=O)[O-])cc2O)c1` (configuration not stated), for which the inhibition was 8.65%.

As for `CC1(C)CC1C(=O)Nc1ccc([N+](=O)[O-])cc1Br` (configuration not stated), the inhibition is -1.2%.

As for `CCC(=O)NC(=S)Nc1ccc(OC)cc1OC`, the inhibition is 2.55%.

Take `Cc1nc(SCC(=O)NCC2CCCO2)c2c(C)c(C)sc2n1` (configuration not stated): the inhibition is -15.3%.

With `Cc1nc(SCC(=O)NCC2CCCO2)c2c3c(sc2n1)CCC3` (configuration not stated), the inhibition is -2.08%.

In the case of `O=C(CSc1nc2scc(-c3ccccc3)c2c(=O)[nH]1)NCCc1ccccc1`, the inhibition was -20.7%.

Take `O=c1[nH]c(=O)n(C2CCCO2)cc1Br` (configuration not stated): the inhibition is 1.51%.

On to `O=c1[nH]c(=O)n([C@H]2C[C@H](O)[C@@H](CO)O2)cc1F`, for which the inhibition was 34.4%.

Consider `COc1ccc(O)c(CN2CCCC(N3CCN(c4ccccc4OC)CC3)C2)c1` (configuration not stated), for which the inhibition was 4.68%.

As to `O=C(CCNC(=O)c1ccccc1Cl)Nc1nccs1`, the inhibition was -4%.

As to `COc1ccc(N(CC(=O)NCCc2ccccc2)C(=O)c2csnn2)cc1OC`, the inhibition is -2.24%.

As to `COc1ccc(C2CC2/C(C)=N/OC(=O)C2CC2)cc1` (configuration not stated), the inhibition was 68.7%.

Consider `COc1ccc(C2CC2C(C)=O)cc1` (configuration not stated), for which the inhibition is -4.29%.

In the case of `CC(C)(C)OC(=O)N1CCC(CC2CC(c3ccncc3)=NO2)(C(=O)O)CC1` (configuration not stated), the inhibition is -6.97%.

In the case of `O=c1c2ccccc2nnn1CSc1ccc2ccccc2n1`, the inhibition was -1.57%.

Turning to `CSc1ccc(S(=O)(=O)NCC(=O)OCC(=O)N2CCCCC2C)cc1[N+](=O)[O-]` (configuration not stated), the inhibition is -8.12%.

On to `COc1ccc(-c2nsc3c(N4CCCC4)ncnc23)cc1`, for which the inhibition is 5.98%.

For `COc1ccc(-c2nsc3c(N4CCCCC4)ncnc23)cc1`, the inhibition was -0.13%.

Consider `Cc1ccc(CNC(=O)Cn2cccc2C(=O)c2ccccc2C)cc1`, for which the inhibition is -0.89%.

Regarding `CCN(CC)S(=O)(=O)c1cccc(C(=O)N/N=C/c2ccccn2)c1`, the inhibition was -3.65%.

On to `O=C(Nc1ccc(Br)cc1Cl)c1ccc(OCC2CCCO2)cc1` (configuration not stated), for which the inhibition is 3.35%.

Consider `CCOC(=O)C1(Cc2cccc(Cl)c2)CCCN(C(=O)c2cnn(CC)c2)C1` (configuration not stated), for which the inhibition is -5.14%.

As to `CCOc1ccc(C(=O)Nc2ccc3c(c2)OCCO3)cc1`, the inhibition is 9.28%.

For `CCOc1ccc(NC(=O)COC(=O)c2ccc3c(c2)OCCO3)cc1`, the inhibition was 9.4%.

Values taken from PubChem BioAssay AID449762 (Southern Research Specialized Biocontainment Screening …, 2010).
